These results are taken from PubChem BioAssay.

Structures are written as SMILES. Activity calls are given as the source filed them. No rule for the calls is given here.

This experiment is described as follows: kinase inhibitors against Plasmodium liver-stage infection, cell-based, known kinase inhibitor set, luminescence, hepatoma host viability (AID 624392).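 Also: infected cells incubated roughly two days before readout.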 Conditions: Plasmodium liver stage in hepatoma cells, luciferase luminescence, concentration not given here; liver cell % of control: measured here: host liver cell viability; parasite % of control: stronger effect = lower value.

In the case of `CC(C)Oc1cc(C(=O)N2CCC(N3CCCCC3)CC2)ccc1Nc1nnc(Cl)c(Nc2ccccc2S(C)(=O)=O)n1`, the liver cell % of control came to 98.2% and the parasite % of control is 81.6% (inactive).
Taken in the same sequence, the figures for `CCN1CCN(Cc2ccc(NC(=O)c3cc(NC(=O)c4cnnc5ccccc45)cc(OC)c3)cc2C(F)(F)F)CC1` were 94.5% and 85.8% (inactive).
Taken in the same sequence, the figures for `CCN1CCN(Cc2ccc(NC(=O)c3cc(NC(=O)c4nccnc4N)cc(OC)c3)cc2C(F)(F)F)CC1` were 98.4% and 64.5% (inactive).
Taken in the same sequence, the figures for `Cc1ccc(C(=O)Nc2cccc(C(F)(F)F)c2)cc1NC(=O)c1nccnc1N` were 95% and 83.1% (inactive).
Consider `COc1cc(Nc2ccccn2)cc(C(=O)Nc2cccc(C(F)(F)F)c2)c1`, for which the liver cell % of control was determined as 92.4% and the parasite % of control was 74.9% (inactive).
In the case of `Cc1nc(Nc2cnc(C=Cc3cc(C(=O)Nc4cccc(C(F)(F)F)c4)ccc3C)cn2)cc(N2CCNCC2)n1`, the liver cell % of control was determined as 92.4% and the parasite % of control was 144% (inactive).
For `CN(C)C1=NC(=O)C(=Cc2ccc(-c3ccc(S(N)(=O)=O)cc3)o2)S1`, in that order: 99.8% and 84.6% (inactive).
For `COc1cc(NC(=O)c2cnc(N)o2)cc(C(=O)Nc2cccc(C(F)(F)F)c2)c1`, in that order: 87.7% and 106% (inactive).
For `NS(=O)(=O)c1ccc(-c2ccc(C=C3SC(=O)NC3=O)o2)cc1`, in that order: 89% and 18.1% (active).
On to `CCN1CCN(Cc2ccc(NC(=O)c3ccc(C)c(NC(=O)c4ccc5n[nH]nc5c4)c3)cc2C(F)(F)F)CC1`, for which the liver cell % of control came to 104% and the parasite % of control is 112% (inactive).
For `COc1ccc(-c2cc(C(=O)Nc3cc(OC)cc(C(=O)Nc4cccc(C(F)(F)F)c4)c3)[nH]n2)cc1`, in that order: 93.9% and 36.9% (inactive).
Taken in the same sequence, the figures for `CC(C)n1cnc2c(Nc3ccc(C(=O)O)cc3)nc(Cl)nc21` were 88.9% and 123% (inactive).
For `CN(c1ccc(OC(F)(F)F)cc1)c1cc(-c2cccc(C(N)=O)c2)ncn1`, the liver cell % of control amounted to 99.1% and the parasite % of control was 107% (inactive).
For `CCN1CCN(Cc2ccc(C(=O)Nc3ccc(C)c(NCc4cnc(NC(=O)OC)cn4)c3)cc2C(F)(F)F)CC1`, in that order: 105% and 107% (inactive).
For `COc1cc(NC(=O)c2cnc(N)s2)cc(C(=O)Nc2cccc(C(F)(F)F)c2)c1`, the liver cell % of control turned out to be 98.2% and the parasite % of control is 79% (inactive).
Consider `C=CC(=O)N1CCCC(Nc2nc(Nc3ccc(N(C)C(=O)CC)cc3C)nc3nc[nH]c23)C1` (centres undefined), for which the liver cell % of control was 105% and the parasite % of control is 93.2% (inactive).
For `CCN1CCN(Cc2ccc(NC(=O)c3cc(NC(=O)c4cc5cccc(OC)c5o4)cc(OC)c3)cc2C(F)(F)F)CC1`, in that order: 93.7% and 89.9% (inactive).
For `NC(=O)c1cccc(-c2cc(Oc3ccc(OC(F)(F)F)cc3)ncn2)c1`, in that order: 101% and 113% (inactive).
For `O=C(Nc1ccc(-c2csc(Nc3cccc(C(F)(F)F)c3)n2)cc1)c1cccc(C(F)(F)F)c1`, in that order: 101% and 45.1% (inactive).
Regarding `COc1cc(NC(=O)c2cncc(-c3ccc(C#N)cc3)c2)cc(C(=O)Nc2cccc(C(F)(F)F)c2)c1`, the liver cell % of control came to 98.8% and the parasite % of control was 101% (inactive).
For `O=C(Nc1ccc(-c2csc(Nc3ccccc3)n2)cc1)c1ccccc1`, in that order: 102% and 204% (inactive).
Take `Nc1cccc(-c2c[nH]c3ncc(-c4cccnc4)cc23)c1`: the liver cell % of control came out at 94.3% and the parasite % of control is 42.1% (inactive).
For `CCN1CCN(Cc2ccc(NC(=O)c3cc(NC(=O)c4cc(-c5ccc(OC)cc5)n[nH]4)cc(OC)c3)cc2C(F)(F)F)CC1`, in that order: 90.4% and 132% (inactive).
`Nc1cnc(CNc2ccccc2Cl)cn1`: the liver cell % of control amounted to 100% and the parasite % of control is 136% (inactive).
For `CCN1CCN(Cc2ccc(NC(=O)c3ccc(C)c(NC(=O)C4=NN(c5ccccc5)C(=O)C4)c3)cc2C(F)(F)F)CC1`, in that order: 101% and 72.3% (inactive).
For `COc1cc(C(=O)N2CCC(N3CCCCC3)CC2)ccc1Nc1nnc(Cl)c(Nc2ccccc2S(C)(=O)=O)n1`, in that order: 97.3% and 118% (inactive).
Taken in the same sequence, the figures for `CCC(CO)Nc1nc(Nc2cccc(Cl)c2)c2ncn(C(C)C)c2n1` (centres undefined) were 90.3% and 477% (inactive).
Regarding `O=C1NN(c2ccccc2)C(=O)C1=Cc1ccc(-c2ccc(Cl)cc2)o1`, the liver cell % of control amounted to 98.7% and the parasite % of control was 92.2% (inactive).
With `O=C(Nc1cccc(-c2csc(Nc3ccccc3)n2)c1)c1ccccc1`, the liver cell % of control is 102% and the parasite % of control was 31.8% (inactive).
Taken in the same sequence, the figures for `C=CC(=O)N1CCN(Cc2ccc(C(=O)Nc3ncc(Sc4cc(C(=O)N5CCN(C(C)=O)CC5)c(OC)cc4C)s3)cc2)CC1` were 92.4% and 597% (inactive).
Taken in the same sequence, the figures for `Cc1ccc(C(=O)Nc2cccc(C(F)(F)F)c2)cc1NC(=O)c1ccno1` were 103% and 87.9% (inactive).
For `NS(=O)(=O)c1ccc(-c2ccc(C=C3NC(=S)NC3=O)o2)cc1`, in that order: 98.7% and 100% (inactive).
